Measurements as given in the supplement of paper PMC12067926.
A number with no mark means an inactive call.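 The calls were made as follows: active = growth AUC significantly below the DMSO wells by Dunnett test; inactive = the rest.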

Compound: COc1c(Cl)ccc(Cl)c1C(=O)O
Test: relative growth (AUC of 72 h growth curve relative to DMSO control, dAUC) (ratio); higher = more growth (less inhibition), active = hit call of the paper
Settings: 20 µM
Method: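 Environmental bacterial isolates (Iceland stream sediment and Silwood Park soil) and whole stream-sediment communities were grown in LB from a 1:100 dilution with each pesticide at 20 µM (1% DMSO). A600 was read hourly for 72 h and the area under a spline-fitted growth curve (AUC) was computed. dAUC is the mean AUC of 3 biological replicates divided by the mean AUC of the DMSO controls. Significance was tested by Dunnett's test against the DMSO control.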

Target | relative growth
Pseudomonas 2 (Pseudomonas vancouverensis) | 0.985
Community 8 | 0.99
Community 6 | 1.03
Oryzobacter 1 (Oryzobacter terrae) | 0.925
Community 9 | 1.09
Paenibacillus 1 (Paenibacillus castaneae) | 1.01
Bacillus 1 (Bacillus foraminis) | 1.07
Prolinoborus 1 (Prolinoborus fasciculus) | 0.986
Arthrobacter 3 (Arthrobacter sp.) | 1.07
Microbacterium 1 (Microbacterium arborescens) | 1.02
Community 10 | 1.03
Argrobacterium 1 (Agrobacterium sp.) | 1.01
Pseudomonas 3 (Pseudomonas mandelii) | 0.984
Carnobacterium 1 (Carnobacterium gallinarum) | 1.19
Community 4 | 1.09
Aeromonas 3 (Aeromonas popoffii) | 1.02

Target | relative growth
Rhizobium 1 (Rhizobium herbae) | 0.947
Neobacillus 1 (Neobacillus soli) | 1.06
Community 7 | 0.945
Pseudomonas 5 (Pseudomonas baetica) | 1.02
Pseudomonas 1 (Pseudomonas baetica) | 0.637
Arthrobacter 1 (Arthrobacter humicola) | 0.981
Hymenobacter 1 (Hymenobacter glaciei) | 1
Arthrobacter 2 (Arthrobacter humicola) | 1.1
Sphingomonas 2 (Sphingomonas sp.) | 1.01
Serratia 1 (Serratia sp. 2015-2462-01) | 1.02
Flavobacterium 2 (Flavobacterium succinicans) | 1.01
Flavobacterium 1 (Flavobacterium glaciei) | 1
Pseudomonas 6 (Pseudomonas sp.) | 1.1
Aeromonas 1 (Aeromonas sp. AE235) | 1.02
Aeromonas 2 (Aeromonas sobria) | 1.01
Pseudomonas 4 (Pseudomonas peli) | 1.01
